The list is not random: actives were taken first. Their share in the collection is about 7.3%.
FLuc counter – counter-screen for miR-21 project: firefly luciferase inhibitors or activators; Potency, µM (highest dose often 57.5 µM), for inactives: at the top dose activity change, negative = inhibition, actives largely listed as inhibitors; P08659; 6.9% of 360,000 active; purified FLuc, Km substrates, luminescence inhibition;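 also: plate controls were vehicle for no effect and reference inhibitor for full effect; nearly all actives have a fitted effect of over 55% in size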
Target sequence (P08659 whole entry, looked up): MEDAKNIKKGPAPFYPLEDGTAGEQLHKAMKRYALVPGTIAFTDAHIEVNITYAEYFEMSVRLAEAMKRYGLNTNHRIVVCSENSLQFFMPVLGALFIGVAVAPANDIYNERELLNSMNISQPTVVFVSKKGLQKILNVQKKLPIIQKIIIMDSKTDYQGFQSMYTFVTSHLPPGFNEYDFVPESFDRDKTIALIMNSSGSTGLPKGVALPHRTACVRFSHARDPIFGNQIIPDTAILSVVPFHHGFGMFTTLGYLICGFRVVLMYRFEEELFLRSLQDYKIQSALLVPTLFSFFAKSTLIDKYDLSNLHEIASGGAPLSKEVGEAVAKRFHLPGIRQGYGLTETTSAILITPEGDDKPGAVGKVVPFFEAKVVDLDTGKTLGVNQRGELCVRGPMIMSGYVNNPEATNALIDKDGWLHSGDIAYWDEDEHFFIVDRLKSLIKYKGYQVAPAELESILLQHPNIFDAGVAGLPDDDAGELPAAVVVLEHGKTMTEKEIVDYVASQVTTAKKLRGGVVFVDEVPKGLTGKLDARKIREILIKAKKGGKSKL
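Biochemical qHTS of compounds, final roughly 60 µM downward over six points, against 10 nM purified firefly luciferase using Km concentrations of substrates (10 uM D-luciferin, 10 uM ATP) in Tris acetate pH 7.5 buffer; luminescence output.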
NPC1 promoter act – activates the NPC1 promoter; 2.4% of 320,000 active; Potency, µM (doses to about 9.22 µM), for the others: at the top dose activation, most hits filed as activators; Huh7 NPC1 promoter luciferase reporter, 24 h; also: % of control where 0% means no effect; nearly all actives have a fitted effect of over 60% in size
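Luciferase expression driven by the NPC1 promoter was measured in stably transfected Huh7 cells after a 24 h compound incubation, using a luciferase reagent and a luminescence read.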
ELG1 genotox – induces genotoxicity in HEK293T cells with luciferase-tagged ELG1. HEK293T ELG1-luciferase reporter, luminescence, 16 h. Potency, µM (titrated, usually from 46 µM), inactives show at the top dose activity change, positive = activation, hits mostly activators. 1.3% of 330,000 active. AID 504466; also: % of control where 0% means no effect; nearly all actives have a fitted effect of over 60% in size
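Screening used a luciferase reporter fused to human ELG1 in HEK293T cells. Luminescence was read on a CCD plate imager after 16 hr exposure and 30 min ONE-Glo incubation.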
Rab9 promoter act – activates the Rab9 promoter. Huh7 Rab9 promoter-luciferase reporter, luminescence, 24 h. AID 485297. 2.8% of 320,000 active. Potency, µM (top dose mostly 9.22 µM), for inactives: at the highest dose activation, negative = inhibition, actives largely listed as activators; also: % of control where 0% means no effect; nearly all actives have a fitted effect of over 60% in size
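Luciferase signal after 10 min detection reagent at ambient indicates Rab9 promoter upregulation; stably transfected Huh7 cells were treated 24 h with compound in DMSO at 37 °C, 5% CO2.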
Luc counter – counter-screen: inhibitors of Kinase-Glo firefly luciferase; Kinase-Glo luciferase, ATP luminescence, 8 min; Potency, µM (top dose mostly 38.3 µM), without a hit: at the highest dose activity change, negative = inhibition, usual class: inhibitors; 0.28% of 200,000 active; AID 1379; also: % is scaled to controls: 0 for no effect and ±100 for the full control effect; nearly all actives have a fitted effect of over 60% in size
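Compounds were added to a substrate mix at pH 7.2 (50 mM imidazole, 10 uM ATP, within the enzyme's linear range), followed by Kinase-Glo detection reagent; luminescence was measured after 8 minutes at ambient temperature.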
SMN2 splice enh – increases expression of the SMN2 splice variant; 2.8% of 210,000 active; HEK293 SMN2-luciferase splicing reporter, luminescence, 30-36 h; Potency, µM (top dose mostly 46.1 µM), for the others: at the top dose activity change, positive = activation, usual class: activators; also: % of control where 0% means no effect; nearly all actives have a fitted effect of over 55% in size
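HEK293 cells carry an SMN2 […]–luciferase reporter in which exon 7 inclusion puts luciferase in frame. Cells were plated 10-12 h before compound addition, then incubated 30-36 h at 37C. ONE-Glo luminescence was read; sodium butyrate at 4.5 mM final served as control.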
Active calls of the source: *; ? = inconclusive; . = no result given. Calls follow the shape of the dose curve; as a rule, active = well fitted curve in the direction sought with a large enough effect; inconclusive = small, poorly fitted or top-dose-only effect, or another doubt; inactive = no such curve, though single readings can be large; an effect the other way counts as inactive or inconclusive. Potency is read from the fitted curve at half-maximal effect.

SMILES | FLuc counter | NPC1 promoter act | ELG1 genotox | Rab9 promoter act | Luc counter | SMN2 splice enh
CN1CCN(C(=O)c2ccc(COc3ccc(Cl)cc3Cl)cc2)CC1 | 12µM* | -2% | 20% | 1% | -2% | -4%
O=C(CSc1nc(-c2ccccc2)no1)N1CCN(c2ccccc2F)CC1 | -17% | . | . | . | . | .
Cc1cccc(N2CCN(C(=O)c3ccc(NC(=O)c4nsc5ccccc45)cc3)CC2)c1C | 6µM* | . | . | . | . | .
COc1cccc(N=Nc2c(N)[nH][nH]c2=O)c1 | 15µM* | 25% | ? | 28% | -13% | 10µM*
CC(=O)c1ccc(OCc2cc(C(=O)N(C)CCN3CCOCC3)no2)cc1 | 1% | -15% | 3% | 2% | . | .
Cc1ccc(NC(=O)CCNC(=O)Cn2ccc3ccccc3c2=O)cc1F | 17µM* | 29% | ? | ? | . | .
O=C(NCCc1ccc(F)cc1)c1ccc([N+](=O)[O-])cc1 | 15µM* | 2.5µM* | ? | 3.2µM* | 4% | 11µM*
O=C(CCSCc1ccccc1)Nc1ccc2c(c1)OCCO2 | 9.5µM* | -2% | 7% | 10% | -1% | .
CCOc1cccc2cc(-c3csc(NC(=O)CCC(=O)N4CCC(C)CC4)n3)c(=O)oc12 | -2% | ? | 16% | 0% | 2% | -21%
CN(C)CCCNC(=O)c1ccc(-c2cc(O)c3ncccc3c2)cc1 | -3% | -4% | 14% | -6% | . | .
Cc1cc(C=C2C(=O)CCCC2=O)c(C)n1-c1ccccc1 | 17µM* | 1% | 2% | 0% | 0% | 4%
O=C(NC1=NCCS1)Nc1ccccc1 | 9.5µM* | 1.4µM* | ? | 1.4µM* | -29% | 10µM*
CCOC(=O)CNc1c(-c2ccc(O)cc2)nc2ccc(Cl)cn12 | 15µM* | 20% | ? | 29% | -8% | 38%
COc1ccc(OCC(=O)Nc2ccc(NC(=O)c3ccco3)cc2)cc1 | 0% | 14% | ? | 24% | -6% | 28µM*
C=CCN1C(=O)C(C)S/C1=N\S(=O)(=O)c1ccc(Cl)cc1 (centres undefined) | 3% | 3% | 0% | -4% | -1% | 1%
COc1ccc(C(=O)CN2CC(C)SC2=Nc2ccc(Cl)cc2)cc1 (centres undefined) | -6% | -1% | 0% | 1% | . | .
C/C(=N\Nc1cc(N2CCOCC2)ncn1)c1ccc(O)cc1 | 19µM* | 0% | 9% | 3% | . | .
C/C(=N\OCc1nc2ccccc2c(=O)n1/N=C/c1cc(C)cc([N+](=O)[O-])c1O)c1ccccc1 | 27µM* | 13% | ? | -5% | . | .
Cc1ccc(OCc2csc(N)n2)cc1 | 24µM* | ? | ? | 4µM* | -4% | 13µM*
CCOC(=O)c1ccc(NC(=O)CC2C(=O)N(c3ccc(F)cc3)C(=O)N2CCC(C)C)cc1 (centres undefined) | -20% | -2% | 7% | -2% | -2% | 10%
CN1CCN(c2nc3c(S(=O)(=O)c4ccc(Br)cc4)nnn3c3ccsc23)CC1 | 4% | . | . | . | . | .
CCOc1ccc2ccccc2c1CNc1nnnn1C | 4% | -4% | -1% | 1% | 5% | 3%
COc1cc(C(=O)NNC(=O)c2ccoc2C)cc(OC)c1OC | 1% | -4% | 0% | -16% | 1% | .
O=C(Cc1csc(NC(=O)Nc2ccc(Cl)cc2)n1)NC1CCCC1 | 4.8µM* | 17% | 0% | -3% | . | .
Cc1ccc(-c2noc(CNC(=O)c3ccc(C(C)(C)C)cc3)n2)cc1 | -19% | . | . | . | . | 3%
CCOC(=O)C1=C(Cc2ccc(C)cc2)C(=O)c2ccccc2C1=O | 13µM* | -5% | 4% | -12% | -3% | -98%
Cc1ccc2[nH]c3c(c2c1)CCC3=O | -2% | 2% | ? | 0% | -3% | 16%

Screening results (PubChem BioAssay)
